# Compound activity from PubChem BioAssay.
# Rows were chosen to be rich in hits. Some 2.8% of all compounds tested hit in one or more screens of this group.
# ATXN viability: Viability Counterscreen for Primary qHTS for Inhibitors of ATXN expression; S2 cells (HEK-293 line with an ATXN2-luciferase reporter) viability, CellTiter-Fluor protease fluorescence, 24 h; Potency, µM (top dose mostly 56.7 µM), usual class: cytotoxic; 400,000 compounds, 0.49% hits; AID 651635, 2014; note: nearly all actives have a fitted effect of over 40% in size
# ATXN2 expr inh: Primary qHTS for Inhibitors of ATXN expression; HEK-293 ATXN2-luciferase reporter, luminescence, 24 h; Potency, µM (series often up to 57 µM), usual class: inhibitors; 360,000 compounds, 0.72% hits; AID 1745845, 2022; note: nearly all actives have a fitted effect of over 55% in size
#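 qHTS (up to 57 uM final) was run with 24 h compound exposure of reporter cells at 37 °C. Each well was multiplexed: SteadyGlo luminescence measured ATXN2-luciferase expression after a fluorogenic Gly-Phe-AFC viability readout (25 uM final).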
# TGFb inhibitor: qHTS for Inhibitors of TGF-b. Potency, µM (titrated, usually from 46.1 µM), most hits filed as inhibitors. 410,000 compounds, 1.2% hits. HepG2 CAGA-GFP TGF-b/SMAD3 reporter, GFP fluorescence, 18 h; TGF-beta stimulated, 500 pg/mL final. AID 588855, 2011; note: nearly all actives have a fitted effect of over 65% in size
#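 Inhibition was scored as loss of TGF-beta-induced (500 pg/mL final, 18 hours, 37 degrees C) GFP in HEPG2 cells carrying a CAGA-GFP reporter, in DMEM with 1% FBS. Well GFP was summed per cell; Activity was normalised to unstimulated and stimulated DMSO wells, then concentration-response fitting.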
# CtBP-E1A inh: qHTS Assay for Inhibitors of the CtBP/E1A Interaction; CtBP / adenovirus E1A interaction (AlphaScreen); AlphaScreen GST-E1A/His-CtBP binding, 1536-well; hits give low values; activity change, % (concentration not given with the values); 340,000 compounds, 0.49% hits; in the data active = activity change below about -65%; inconclusive = mostly about -30% to -63%
#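 Protein mix (5X: 125 nM each GST-E1A, His-CtBP) was incubated with pinned compound 2 h at 37 deg C in dark, in 50 mM Tris pH 8.0 buffer with 300 mM NaCl. Glutathione donor and nickel acceptor beads followed; AlphaScreen signal read after 1 h.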
# Six1-Eya2 inh: qHTS Assay for Inhibitors of the Six1/Eya2 Interaction | AlphaScreen GST-Six1/His-Eya2 binding, biochemical; hits give low values | Homeobox protein SIX1 (Homo sapiens) + Protein phosphatase EYA2 (Homo sapiens), … | activity change, % (concentration not given with the values) | AID 651725, 2012 | 360,000 compounds, 0.56% hits; in the data active = activity change below about -65%; inconclusive = mostly about -30% to -63%
# Target sequence (O00167 whole entry, looked up): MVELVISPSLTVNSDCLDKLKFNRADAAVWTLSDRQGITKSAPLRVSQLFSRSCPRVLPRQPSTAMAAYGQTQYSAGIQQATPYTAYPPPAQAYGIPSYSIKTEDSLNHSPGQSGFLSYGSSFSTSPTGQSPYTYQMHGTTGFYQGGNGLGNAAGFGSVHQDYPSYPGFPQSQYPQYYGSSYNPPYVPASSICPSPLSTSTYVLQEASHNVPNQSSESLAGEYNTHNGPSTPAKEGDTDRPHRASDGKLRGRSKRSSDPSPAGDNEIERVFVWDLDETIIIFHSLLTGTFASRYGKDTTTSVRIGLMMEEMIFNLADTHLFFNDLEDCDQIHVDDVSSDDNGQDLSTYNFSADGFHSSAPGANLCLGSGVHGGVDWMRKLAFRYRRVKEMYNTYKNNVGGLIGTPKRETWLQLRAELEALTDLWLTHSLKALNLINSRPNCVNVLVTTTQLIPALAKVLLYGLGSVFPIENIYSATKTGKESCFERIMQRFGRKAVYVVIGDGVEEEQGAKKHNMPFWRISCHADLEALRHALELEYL
# Target sequence (Q15475 whole entry, looked up): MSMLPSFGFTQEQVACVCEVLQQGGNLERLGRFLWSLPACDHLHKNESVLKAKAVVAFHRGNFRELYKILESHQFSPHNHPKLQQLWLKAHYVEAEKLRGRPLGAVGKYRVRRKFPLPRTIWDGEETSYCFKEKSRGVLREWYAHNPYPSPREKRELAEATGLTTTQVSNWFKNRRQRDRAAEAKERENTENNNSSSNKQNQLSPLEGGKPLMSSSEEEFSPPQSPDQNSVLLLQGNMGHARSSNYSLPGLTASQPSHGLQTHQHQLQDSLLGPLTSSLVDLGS
#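 GST-Six1 + His-Eya2 (5X stock: 250/500 nM); Tris pH 8.0, 300 mM NaCl, 0.05% BSA, 0.02% Tween 20; GSH donor/Ni acceptor beads; 1 h 37 °C dark; AlphaScreen readout.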
# HepG2 tox: qHTS for Inhibitors of TGF-b: Cytotox Counterscreen | Potency, µM (titrated, usually from 46.1 µM), hits mostly cytotoxic | HepG2 CAGA-GFP viability, ATP luminescence, 18 h | 410,000 compounds, 0.76% hits
#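 HepG2 CAGA-GFP cells (1000/well, DMEM with 1% FBS) received compound, then TGF-beta at 500 pg/mL final, and were incubated 18 hours at 37 degrees C. Viability was read by CellTiter-Glo luminescence. Media-only wells were set as complete cell-killing and DMSO as no toxicity.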
# Hits are given with their value; 0 = inactive; ? = inconclusive; - = not tested or not shown; ! = not confirmed by another sample; [ ] = another dose, or the depositor's remark. Unless noted, calls come from the whole dose curve; as a rule, active = well fitted curve in the direction sought with a large enough effect; inconclusive = small, poorly fitted or top-dose-only effect, or another doubt; inactive = no such curve, though single readings can be large; an effect the other way counts as inactive or inconclusive.
SMILES,ATXN viability,ATXN2 expr inh,TGFb inhibitor,CtBP-E1A inh,Six1-Eya2 inh,HepG2 tox
Cc1ncc2c(c1CNS(=O)(=O)N(C)C)CCN(C(=O)/C=C/c1ccccc1)C2,0,-,-,-,-,-
COCCCNC(=O)c1ccc2c3c(onc13)-c1ccccc1C2=O,-,?,3.2µM,0,?,0
COc1cc2nc(NCc3ccccc3)n3nc(-c4ccccc4)nc3c2cc1OC,0,0,0,-,-,0
O=c1cc(/N=C/c2coc3cc(Br)ccc3c2=O)[nH]c(=S)[nH]1,0,0,0,0,0,0
CCc1ccc(S(=O)(=O)c2nnn3c2nc(NCCNC(C)=O)c2cc(Cl)ccc23)cc1,0,0,0,-,-,0
Cc1cc(C(=O)OCC(=O)NC(=O)C2CCCCC2)ccc1[N+](=O)[O-],-,-,0,-,-,0
CCCCCCCCCCCCCC[N+](C)(C)C,?,22.4µM,-,-,-,-
O=C(Nc1ccc2c(c1)OCCO2)c1cccc2nc3ccccc3nc12,-,?,0,-68,?,0
O=C(CSc1ccc(-c2ccccn2)nn1)NCc1ccc(F)cc1,0,0,?,-66,-81,0
O=c1[nH]c2sc3c(c2c2nncn12)CCCC3,0,0,0,-83,-79,0
O=C(Nc1ccccc1O)c1cc(S(=O)(=O)N2CCCC2)ccc1Cl,0,0,?,-,-,0
CCCCC(O)(c1ccc(OC)cc1)C(CN1CCOCC1)c1ccccc1 (stereo not drawn),0,?,0,0,0,0
OC(COC(c1ccccc1)c1ccccc1)CN1CCc2ccccc2C1 (stereo not drawn),0,0,0,0,0,0
CN(CC(=O)Nc1cccc(F)c1)C(=O)c1cn(-c2ccccc2)nc1-c1ccc(F)cc1,?,-,22µM,-,0,0
COc1ccc(C(=O)C(CN2CCOCC2)c2ccccc2)cc1 (stereo not drawn),18µM,?,?,0,0,0
CC(C)C[C@@H](COCc1cccc(C(F)(F)F)c1)N1CCN(C(=O)c2ccc(C(F)(F)F)cc2)CCC1=O,28µM,?,-,0,0,-
CCN1CCC(N(Cc2ccc3c(c2)OCO3)C(=O)Nc2ccc(Br)c(C)c2)CC1,?,25µM,?,-,-,0
Cc1cccc(-n2c(Cc3ccccc3)nnc2SCc2nc(-c3cccs3)no2)c1,?,?,13µM,-,-,0
CC1Cc2ccccc2N1S(=O)(=O)c1cccc(C(=O)NCc2ccccn2)c1 (stereo not drawn),0,-,?,-,0,20µM
NC(=O)NC(CC(=O)NNC(=O)c1ccccn1)c1ccccc1Cl (stereo not drawn),0,0,0,-79,-65,0
C=C1CC(COc2cc(=O)oc3ccccc23)(c2ccccc2)OC1=O (stereo not drawn),-,?,5.01µM,0,0,6.31µM
O=C(CCl)N(C/C=C/c1ccccc1)c1ccc2c(c1)OCCO2,1.34µM,1.34µM,?,0,0,0
COc1cccc(OCCn2cc(C=O)c3ccccc32)c1,0,0,3.55µM,0,0,0
O=C(Nc1ccc(CN2CCOCC2)cc1)c1ccc(-c2ccc(Br)cc2)o1,?,?,?,0,0,10µM
Cc1ccc(S(=O)(=O)N2CCc3cc(C(=O)N(C)Cc4ccccc4)ccc32)cc1,7.1µM,0,?,-,-,0
SMILES,ATXN viability,ATXN2 expr inh,TGFb inhibitor,CtBP-E1A inh,Six1-Eya2 inh,HepG2 tox
Cc1nn(-c2ccccc2)c(C)c1C(=O)OCC(=O)Nc1ccccc1F,0,0,0,0,0,0
CN(C)S(=O)(=O)c1cccc(-c2nn(-c3ccccc3)cc2/C=C2\SC(=S)NC2=O)c1,0,0,13µM,0,0,0
COC(=O)C(Cc1c[nH]c2ccccc12)NC(=O)COc1ccc(Cl)cc1Cl (stereo not drawn),-,-,11.2µM,-,-,0
CCN(CC(=O)Nc1ccc(OC)cc1)C(=O)Cc1coc2cc(C)c(C)cc12,0,0,0,0,0,11.2µM
Cc1ccccc1/C=N/n1c(-c2ccccn2)n[nH]c1=S,0,0,0,0,-89.7,0
Cc1ccnc(NC(=O)c2cc([N+](=O)[O-])cc([N+](=O)[O-])c2)c1,0,0[11.3 µM],0,0,0,0
O=C(NCc1nc(-c2ccc(C(F)(F)F)cc2)no1)Nc1ccc(OC(F)(F)F)cc1,?,?,11µM,0,0,0
O=C(NC1CC(=O)N(c2ccc(Cl)cc2)C1)c1cc2ccccc2o1 (stereo not drawn),-,-,0,-,-,0
COCCNC(=O)C1(C)CCCN(CCC(=O)c2ccc(Br)cc2)C1 (stereo not drawn),?,0,15.8µM,0,0,12.6µM
COc1ccc(CCNC(=O)CS(=O)Cc2nc(-c3ccc(C)cc3)oc2C)c(OC)c1 (stereo not drawn),0,0,0,-,-,0
CC1(c2ccc(Cl)cc2)CC(C)(C)N(C(=O)c2cccc(F)c2)c2ccccc21 (stereo not drawn),-,-,?,-,-,0
Cc1ccc(OCCn2c(CNc3cccc(C)c3)nc3ccccc32)cc1,0,0,12.6µM,-,-,0
Cc1sc2nc3c4ccccc4c(NCc4ccco4)nn3c(=O)c2c1C,0,0,0,?,?,0
O=C(NCC(c1ccco1)N1CCc2ccccc21)C(=O)Nc1ccccc1F (stereo not drawn),0,0,?,0,0,0
COC(=O)C1CCCCN1Cc1ccc2c(c1)CN(C1CCSCC1)CCO2 (stereo not drawn),0,-,-,-,-,-
O=C(Nc1cccc(Cl)c1Cl)c1csc([C@H]2C[C@H](O)[C@@H](CO)O2)n1,0,0,0,0,0,0
Cc1cc(NCCCn2ccnc2)n2nc(C)c(-c3ccccc3)c2n1,0,0,0,0,0,0
Cc1ccc2cc3cc(C(=O)N(C)c4ccccc4C)oc3nc2c1,-,-,-,-,-,0
CC1(c2nnnn2-c2ccc3c(c2)OCCO3)CCC(=O)N1CCc1c[nH]c2ccccc12 (stereo not drawn),0,0,-,0,0,-
CCCc1cnc(Nc2nc(C(N)Cc3ccc(OC)cc3)cs2)nc1 (stereo not drawn),?,?,?,?,?,11.2µM
COc1ccc(Nc2nc(N3CCCCC3)c3ccccc3n2)cc1,?,?,?,0,0,0
COc1cc(NC(C)CCCNC(C)C)c2ncccc2c1OC (stereo not drawn),0,0,0,0,0,0
CC1(C)OC2=C(C(=O)c3ccccc3C2=O)[C@H](NCc2ccccc2)[C@H]1O,-,3.43µM,-,-,-,-
COc1cc(NC(=O)CSc2ncc(S(=O)(=O)c3ccc(Br)cc3)c(=O)[nH]2)cc(OC)c1,0,0,0,-,-,0
